Screening data (PubChem)
The list is not random: actives were taken first. Their share in the collection is about 7.5%.
SMN2 splice enh: SMN2 splice variant enhancement; HEK293 SMN2-luciferase splicing reporter, luminescence, 30-36 h; Potency, µM (titrated, usually from 46.1 µM), inactives show at the highest dose activity change, positive = activation, most hits filed as activators; 210,000 compounds, 2.8% hits; AID 1458; further: % of control where 0% means no effect; nearly all actives have a fitted effect of over 55% in size
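HEK293 cells carry an SMN2 minigene-luciferase reporter in which exon 7 inclusion puts luciferase in frame. Cells were seeded at 2000 cells/well, attached for 10-12 hours, then exposed to compounds for 30-36 hours at 37C before ONE-Glo luminescence.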
ELG1 genotox: induces genotoxicity in HEK293T cells with luciferase-tagged ELG1; Potency, µM (titrated, usually from 46 µM), for the others: at the top dose activity change, positive = activation, hits mostly activators; 330,000 compounds, 1.3% hits; HEK293T ELG1-luciferase reporter, luminescence, 16 h; further: % of control where 0% means no effect; nearly all actives have a fitted effect of over 60% in size
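Reporter readout depends on ELG1 protein level, which increases with genetic stress. After 16 hr compound exposure at 37 °C, luciferase activity was quantified using ONE-Glo.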
KinaseGlo FLuc: Kinase-Glo luciferase inhibition (counter-screen); Kinase-Glo luciferase, ATP luminescence, 8 min; Potency, µM (top dose mostly 38.3 µM), inactives show at the highest dose activity change, negative = inhibition, actives largely listed as inhibitors; 200,000 compounds, 0.28% hits; AID 1379; further: on the % scale 0 is the no-effect control and ±100 the full control effect; nearly all actives have a fitted effect of over 60% in size
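Recombinant Kinase-Glo luciferase, 10 uM ATP (linear range), luciferin; imidazole pH 7.2 / KCl / MgCl2 / Tween / BSA buffer; 8 min RT; luminescence.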
NPC1 prom act: activates the NPC1 promoter. Potency, µM (doses to about 9.22 µM), inactives show at the highest dose activation, usual class: activators. 320,000 compounds, 2.4% hits. Huh7 NPC1 promoter luciferase reporter, 24 h; further: % of control where 0% means no effect; nearly all actives have a fitted effect of over 60% in size
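Huh7 cells stably carrying NPC1 promoter–luciferase, plated in Opti-MEM with 10% FBS for 2 h, were exposed to compound in DMSO for 24 h at 37 °C; luciferase reagent was added for 10 min and luminescence read.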
FLuc counter: counter-screen for miR-21 project: firefly luciferase inhibitors or activators; P08659; purified FLuc, Km substrates, luminescence inhibition; Potency, µM (highest dose often 57.5 µM), for inactives: top-dose activity change, negative = inhibition, hits mostly inhibitors; 360,000 compounds, 6.9% hits; AID 588342;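 further: plate controls were vehicle for no effect and reference inhibitor for full effect; nearly all actives have a fitted effect of over 55% in size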
Target sequence (P08659 whole entry, looked up): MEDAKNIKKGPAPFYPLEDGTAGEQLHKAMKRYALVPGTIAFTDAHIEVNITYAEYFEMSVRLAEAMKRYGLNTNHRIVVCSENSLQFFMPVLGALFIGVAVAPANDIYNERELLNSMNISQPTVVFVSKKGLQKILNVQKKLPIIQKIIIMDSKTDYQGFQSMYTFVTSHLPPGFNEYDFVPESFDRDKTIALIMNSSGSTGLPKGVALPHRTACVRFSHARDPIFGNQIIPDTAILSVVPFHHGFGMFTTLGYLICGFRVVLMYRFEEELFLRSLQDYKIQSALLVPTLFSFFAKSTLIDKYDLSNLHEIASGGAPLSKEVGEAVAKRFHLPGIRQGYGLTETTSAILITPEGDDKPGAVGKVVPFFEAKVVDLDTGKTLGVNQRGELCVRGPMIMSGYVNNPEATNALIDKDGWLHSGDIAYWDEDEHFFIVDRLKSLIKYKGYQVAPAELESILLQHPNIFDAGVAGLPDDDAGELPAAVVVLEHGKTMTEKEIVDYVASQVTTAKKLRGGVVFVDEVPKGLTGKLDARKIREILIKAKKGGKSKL
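Biochemical qHTS of compounds, final roughly 60 µM downward over six points, against 10 nM purified firefly luciferase using Km concentrations of substrates (10 uM D-luciferin, 10 uM ATP) in Tris acetate pH 7.5 buffer; luminescence output.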
Rab9 promoter act: activates the Rab9 promoter. 320,000 compounds, 2.8% hits. AID 485297. Potency, µM (doses to about 9.22 µM), without a hit: at the highest dose activation, negative = inhibition, hits mostly activators. Huh7 Rab9 promoter-luciferase reporter, luminescence, 24 h; further: % of control where 0% means no effect; nearly all actives have a fitted effect of over 60% in size
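Steps: seed 1500 Huh7 Rab9-luc cells per well, rest 2 h at 37 °C; add compound in DMSO; incubate 24 h; add luciferase reagent, 10 min ambient; read luminescence.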
Active calls of the source: *; ? = inconclusive; / = no result shown; [ ] = dose if it differs, or a comment. The call rests on the fitted dose curve; in most records, active means well fitted curve in the direction sought with a large enough effect; inconclusive means small, poorly fitted or top-dose-only effect, or another doubt; inactive means no such curve, though single readings can be large; an effect the other way counts as inactive or inconclusive. Potency means the concentration at half of the fitted maximal effect.

SMILES	SMN2 splice enh	ELG1 genotox	KinaseGlo FLuc	NPC1 prom act	FLuc counter	Rab9 promoter act
Cc1nc(-c2ccc(C)c(N3CCN(C(=O)Nc4cccc(Cl)c4C)CC3)c2)no1	/	/	/	/	2%	/
O=C(NCCNC(=O)c1ccco1)c1ccc(F)cc1	-3%	1%	3%	0%	-1%	8%
COc1cc(/C=C/C(=O)OCC(=O)Nc2cc(S(=O)(=O)N(C)C)ccc2Cl)ccc1O	/	1%	/	0%	?	-4%
Cc1cc(C)n(-c2ccc(C(=O)Nc3nc4ccccc4s3)cc2)n1	17%	?	-5%	2.5µM*	2.7µM*	?
CCc1ccc(Sc2cc(C(=O)O)c3ccccc3n2)cc1	/	/	/	/	15µM*	/
Cc1ccc(N=Cc2cccc(O)c2O)c(C)c1	21%	-2%	-15%	1%	?	9%
N/C(=N\OC(=O)c1ccc(F)cc1)c1ccccc1	5%	?	8.9µM*	?	0.17µM*	?
Cc1ccc(CCNS(=O)(=O)c2ccc3c(c2)C(C(C)C)C(=O)N3)cc1 (configuration not stated)	/	/	/	/	2%	/
O=C(NCc1ccc(F)cc1)c1ccccc1OCc1ccccc1	-22%	-2%	2%	0%	1%	2%
CCN1C(=O)/C(=C/N2CCc3ccccc32)SC1=S	10µM*	6.5µM*	-12%	2.8µM*	?	3.2µM*
COC(=O)c1ccc(NC(=O)c2cccc(NC(=O)c3ccco3)c2)cc1	/	1%	/	-9%	-14%	8%
CCC(=O)Nc1ccc2c(c1)C(=O)c1ccccc1C2=O	11µM*	?	-2%	1.6µM*	3.8µM*	1.3µM*
CCc1c(C)sc(NC(=O)c2cc(C)no2)c1C#N	3%	24%	2%	12%	13µM*	17%
O=S(=O)(Nc1ccc(N2CCOCC2)cc1)c1cc(Cl)ccc1Cl	/	6%	/	-2%	-1%	-6%
Nc1ccc(-c2cn3cccnc3n2)cc1	31%	13%	1%	24%	?	?
CCc1nnc(NC(=O)c2cc3ccccc3oc2=O)s1	-4%	?	-8%	-1%	-18%	-4%
COc1ccc(CNc2ccc3c(c2)nc(C)n3C)cc1	11µM*	?	-3%	2.5µM*	9.5µM*	1.4µM*
COc1cc(/C=N/NC(=O)Nc2cccc3nsnc23)cc(OC)c1OC	0%	0%	1%	1%	-17%	7%
COc1cccc(-c2nnc(NC(=O)C3CCCCC3)o2)c1	11%	?	-3%	1%	1%	-3%
O=C(O)c1cccc(-c2nc3ccccc3[nH]2)c1	16µM*	-6%	-11%	?	1.9µM*	?
CCOC(=O)c1ccc(NC(=O)c2ccc(CN3C(=O)CCn4nc(C)cc43)cc2)cc1	/	/	/	/	3%	/
COc1ccc(CCNC(=O)c2ccc(Cn3c(=O)c4ccccc4n(Cc4ccc(F)cc4Cl)c3=O)cc2)cc1OC	0%	/	/	/	-2%	/
CCCSc1nnc2c(n1)OC(c1sccc1C)Nc1ccccc1-2 (configuration not stated)	3.2µM*	/	/	/	?	/
O=C(O)c1ccc2c(c1)C(=O)N(CCc1ccccc1)C2=O	/	0%	/	3%	-3%	3%
COc1cc(/C=C/C(=O)c2ccccc2O)cc(OC)c1OC	24%	?	-1%	-2%	?	-8%
SMILES	SMN2 splice enh	ELG1 genotox	KinaseGlo FLuc	NPC1 prom act	FLuc counter	Rab9 promoter act
O=C(c1cccn1-c1nnc(N2CCCCC2)s1)N1CCN(c2ccccc2)CC1	/	/	/	/	-12%	/
COC(=O)c1ccc(NC(=O)C(=O)NCCc2sc(-c3cccc(F)c3)nc2C)cc1	/	/	/	/	-1%	/
C=CCn1c(=O)c(C(=O)Nc2ccccc2C)c(O)c2ccccc21	/	?	/	4µM*	?	4µM*
O=C(Nc1ccccc1)N1CCC2(CCNCC2)CC1	6%	/	-6%	/	/	/
C/C(=C\C(=O)c1ccccc1)Nc1ccc(Br)c(Cl)c1	-2%	13%	-2%	24%	21µM*	?
COc1ccccc1NC(=O)CN1CCCN(S(=O)(=O)c2ccc(Br)cc2)CC1	-25%	/	/	/	-12%	/
CSc1ccc(CCNC(=O)c2ccc3c(c2)nc2n3CCCCC2)cc1	/	/	/	/	24µM*	/
O=C(NC(=S)Nc1ccc2c(c1)C(=O)c1ccccc1C2=O)c1ccc(F)cc1	11µM*	?	-7%	?	17µM*	?
Brc1ccc(/C=N/Nc2ncnc3c2cnn3Cc2ccccc2)cc1	3%	2%	2%	-4%	-2%	-7%
Cc1ccc(NC(=O)C2CCCN2S(=O)(=O)c2ccc3nc(-c4ccccc4)[nH]c3c2)cc1F (configuration not stated)	/	/	/	/	-14%	/
COc1ccc2nc(SCC(=O)Nc3ccc4[nH]c(=O)[nH]c4c3)[nH]c2c1	/	-2%	/	1%	15µM*	-2%
CCCOc1ccc(C2C(=O)N(C3CCC(C)CC3)CC(=O)N2CCc2ccccc2)cc1OC (configuration not stated)	/	/	/	/	-5%	/
COc1ccc(N2C(=O)CSC23C(=O)N(CC(=O)Nc2ccccc2F)c2ccccc23)cc1 (configuration not stated)	/	/	/	/	-9%	/
O=C(/C=C/Nc1cccc(C(F)(F)F)c1)c1ccco1	?	?	-7%	21%	11µM*	?
Cc1ccc(C)c(OCC(=O)Nc2cccc(S(=O)(=O)NC3=NCCCCC3)c2)c1	/	-14%	/	-1%	-1%	2%
CC1(C)CC(=O)C(N=Nc2ccc(Br)cc2)=C(O)C1	/	10µM*	/	-2%	3.4µM*	15%
COc1cc(/C=C2/C(=O)NN(c3cccc(Cl)c3)C2=O)cc(OC)c1O	/	9%	/	1%	21µM*	0%
Cc1ccc(-n2nc(CO)c(C(=O)NCc3cccs3)n2)cc1C	-15%	/	/	/	-14%	/
COc1ccc(C(=O)Nc2nc3ccccc3c(=O)[nH]2)cc1	13µM*	?	-11%	0.71µM*	2.7µM*	0.4µM*
Cc1cc(C)nc(NC(=O)/C=C/c2ccc(Cl)cc2Cl)c1	10%	?	-5%	?	7.6µM*	3.5µM*
O=C(Nc1cccc([N+](=O)[O-])c1)c1ccncc1	-10%	5%	5%	-4%	1%	-1%
O=C(N/N=C/c1ccc(-c2ccccc2Cl)o1)c1ccccc1	?	18%	1%	0%	13µM*	16%
